Most compounds without a hit are left out; they make up all but 8.2% or so of the library.
MCF10A rerep: inducers of DNA re-replication in MCF 10A breast cells; Potency, µM (doses to about 46.1 µM), for the others: top-dose activity, positive = re-replication, usual class: activators; MCF 10A DNA re-replication, Hoechst nuclear intensity, 48 h; AID 624296; 350,000 compounds, 2.9% hits; also: % of control where 0% means no effect; nearly all actives have a fitted effect of over 50% in size
ELG1 repair inh: inhibitors of ELG1-dependent DNA repair in HEK293T cells. HEK293T ELG1-luciferase reporter, luminescence, 16 h; DNA damage induced by 5-fluorouridine. Potency, µM (series often up to 46.1 µM), without a hit: at the highest dose activity change, negative = inhibition, usual class: inhibitors. 330,000 compounds, 2.3% hits. AID 504467; also: % is scaled to controls: 0 for no effect and ±100 for the full control effect; nearly all actives have a fitted effect of over 55% in size
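Luminescence from the luciferase reporter, measured 30 min after ONE-Glo reagent at room temperature, was the read-out. Beforehand, 2,000 cells per well were exposed for 16 hr at 37 °C to 5-fluorouridine together with compound or vehicle.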
KB-V1 MDR tox: KB-V1 MDR subline cytotoxicity | KB-V1 MDR cells viability, CellTiter-Glo, 72 h | Potency, µM (highest dose often 46.1 µM), usual class: cytotoxic | 400,000 compounds, 3.4% hits | AID 1347076; also: % is scaled to controls: 0 for no effect and ±100 for the full control effect; nearly all actives have a fitted effect of over 60% in size
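Cytotoxicity toward P-gp-expressing KB-V1 cells was determined as loss of CellTiter-Glo luminescence after 72 h at 37 degrees C. Compounds were tested in quantitative HTS format across a concentration range, with curves fitted to normalized data.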
KB-3-1 cytotox: kills parental KB-3-1 adenocarcinoma cells; KB-3-1 viability, CellTiter-Glo ATP luminescence, 72 h; Potency, µM (highest dose often 46.1 µM), most hits filed as cytotoxic; 400,000 compounds, 1.4% hits; AID 1347075; also: % is scaled to controls: 0 for no effect and ±100 for the full control effect; nearly all actives have a fitted effect of over 60% in size
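Parental KB-3-1 viability, qHTS format: 72 h compound exposure, 37 °C; CellTiter-Glo; media-only wells and DMSO plates as controls; concentration-effect fits on corrected data.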
SW480 rereplic: induces DNA re-replication in SW480 colon adenocarcinoma cells. Potency, µM (titrated, usually from 46.1 µM), for inactives: at the top dose re-replication activation, usual class: activators. 340,000 compounds, 1.8% hits. SW480 DNA re-replication, Hoechst DNA content imaging, 48 h; also: % of control where 0% means no effect; nearly all actives have a fitted effect of over 55% in size
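250 cells/well; 23 nL cpd via pin tool; 48 hr, 37 C, 5% CO2; Hoechst 40 min; imager read of total nuclear intensity, ex 405/em 500-530 nm.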
The depositor's hits bear a star; i = inactive; ? = inconclusive; . = not tested or not shown; ! = not confirmed by another sample; [ ] = dose if it differs, or a comment. Calls follow the shape of the dose curve; as a rule, active = well fitted curve in the direction sought with a large enough effect; inconclusive = small, poorly fitted or top-dose-only effect, or another doubt; inactive = no such curve, though single readings can be large; an effect the other way counts as inactive or inconclusive. Potency is read from the fitted curve at half-maximal effect.

SMILES	MCF10A rerep	ELG1 repair inh	KB-V1 MDR tox	KB-3-1 cytotox	SW480 rereplic
Cc1cc(C(=O)Nc2sc3c(c2C#N)CCCC3)no1	?	?	?	?	11.6µM*
O=C(NCc1ccccc1)Nc1cccn(Cc2ccc(F)cc2)c1=O	-0.8%	-10.7%	11.6µM*	i	0.5%
Cc1cc(Nc2ccc3c(c2)OCCO3)c2cc(Cl)ccc2n1	10.0%	?	14.6µM*	i	2.1%
COc1ccc2c(c1)C(=O)CC(c1ccc3c(c1)OCCO3)O2 (stereo unspecified)	-6.8%	?	i	i	0.2%
CCOC(=O)c1sc2nc(C)nc(NCCc3ccccn3)c2c1C	26.5%	20.6µM*	i	i	i[1.84 µM]
O=C1C2CC=CCC2C(=O)N1c1n[nH]c(Cc2ccccc2)n1 (stereo unspecified)	7.31µM*	0.8%	i	i	1.8%
O=C(Nc1ccc(O)cc1)c1ccc(NC(=O)c2cccs2)cc1	18.4µM*	?	i	18.4µM*	-10.1%
CCCC1NC(=O)c2cc3ccccc3cc2-n2c1nc1cc(Cl)ccc1c2=O (stereo unspecified)	.	.	11.6µM*	18.4µM*	.
CCOC(=O)c1cnc(-n2nc(C)cc2C)nc1NNc1nc(C)cc(C)n1	-1.1%	11.6µM*	i	i	-22.7%
COc1cc(/C=N\NC(=O)CNC(=O)C2COc3ccccc3O2)ccc1O (stereo unspecified)	-12.4%	0.5%	i	i	-7.5%
O=C(Nc1cccc(Cl)c1Cl)C1CC(=O)N(c2ccc(Br)cc2)C1 (stereo unspecified)	5.8µM*	-29.2%	i	i	6.7%
Cc1cc(C)c[n+](C2=C([O-])c3ccccc3C(=O)/C2=N\S(=O)(=O)c2cccs2)c1	?	11.6µM*	i	?	2.91µM*
CCc1ccc(N2C(=O)C(Cl)=C(Nc3ccc(C(=O)N4CCCC4)cc3)C2=O)cc1	10.3µM*	-3.3%	i	i	?
N#CC1=C(S)N(c2ccccc2)C(c2ccc(-c3cccc(Cl)c3)o2)NC1=O (stereo unspecified)	?	13.0%	i	i	23.1µM*
COc1cc2[nH]c(=O)n(CCCC(=O)N(C)Cc3ccccc3)c(=O)c2cc1OC	.	.	i	i	.
COc1cc2c(cc1OC)CN(S(=O)(=O)c1cccs1)CC2	-97.5%	-10.4%	18.4µM*	i	108.1%
COc1ccc(OCC(=O)Nc2ccccc2C(=O)NC2CC2)cc1	-2.0%	9.8%	i	i	-19.9%
CN(C)CCCNC(=O)c1cccc(-c2cnc3cccnn23)c1	.	.	i	i	.
Nc1nc(Nc2ccccc2)nc(NC2CCCCC2)c1[N+](=O)[O-]	?	?	?	?	9.2µM*
COc1ccc(NC(=O)c2cc(-c3ccccc3OC)on2)cc1	?	?	1µM*	3.98µM*	3.55µM*
CNC(=S)NNC(=O)Cc1ccccc1	6.4%	1.1%	i	i	1.8%
O=C(N/N=C/c1cn(-c2ccccc2)nc1-c1cccnc1)c1ccc(F)cc1	3.26µM*	?	i	i	2.7%
OC1CCCN(c2c3c(nc4cc(-c5cccc(Cl)c5)nn24)CCC3)C1 (stereo unspecified)	-4.8%	20.6µM*	16.4µM*	i	5.9%
Cc1cccc2cc(/C=N/NC(=O)c3ccncc3)c(Cl)nc12	-0.7%	-10.6%	i	i	-32.4%
Cc1nn(Cc2ccccc2Cl)c(Cl)c1/C=C/C(=O)OCC(=O)NC(N)=O	4.2%	-19.5%	i	i	3.9%
SMILES	MCF10A rerep	ELG1 repair inh	KB-V1 MDR tox	KB-3-1 cytotox	SW480 rereplic
N=c1c2c(ncn1CCN1CCOCC1)Oc1ccc3ccccc3c1C2c1ccccc1 (stereo unspecified)	-0.3%	-8.0%	i	i	-10.7%
Cc1cc(/C=C/c2nc3ccccc3s2)ccc1N(C)C	.	.	i	i	.
CCCCC(=O)Nc1ccc(NC(=O)c2cc(OC)c(OC)c(OC)c2)cn1	2.3%	-5.1%	i	i	-4.4%
C=CCNc1ncnc2c1ncn2[C@H]1CN(CCc2ccccc2)C[C@@H](CO)O1	.	.	i	i	.
c1ccc2c(c1)ncn2CCCOc1ccc2c(c1)CCC2	?	-1.9%	11.6µM*	?	26.2%
O=C(Nc1cccc([N+](=O)[O-])c1)Nc1ccc2c(c1)CCC2	16.5%	?	23.1µM*	?	28.1%
CCCCN1C(=O)C(CC(=O)NCCN2CCOCC2)CC(C(=O)N(C(C)C)C(C)C)=C1C (stereo unspecified)	.	.	i	i	.
CN(C)S(=O)(=O)c1cccc(NC(=O)c2ccccc2OCc2ccc(F)cc2)c1	13.4%	20.6µM*	?	i	1.0%
COc1ccc(-c2cn(-c3ccc(C)c(C)c3)c(=S)[nH]2)cc1OC	8.6%	0.1%	i	i	-0.4%
CCOC(=O)c1c(NC(=S)NC)sc2c1CC(C)(C)SC2	?	-4.7%	i	i	23.6%
COc1cc(C)c(C2NC(=O)c3ccccc3N2)cc1C (stereo unspecified)	7.31µM*	.	?	2.59µM*	7.31µM*
CSc1cccc(NC(=O)CN(c2ccccc2)S(=O)(=O)N(C)C)c1	-1.4%	-1.2%	?	?	0.6%
O=C(C1CCCN(c2nnc(-n3cccc3)s2)C1)N1CCN(c2ccccc2)CC1 (stereo unspecified)	?	16.4µM*	i	i	?
Cc1cn(-c2ccccc2)c(C)c1/C=N\Nc1nc(N2CCOCC2)nc(N2CCOCC2)n1	16.9%	8.2µM*	i	i	1.9%
CCCc1noc(-c2ccc(NCc3ccc(C)cc3)c([N+](=O)[O-])c2)n1	.	.	i	i	.
Cc1ccc(S(=O)(=O)ON2C(=O)c3cccc4cccc(c34)C2=O)cc1	-1.5%	11.5%	i	i	-16.8%
CC1(C)CO[C@@H](CC(=O)O)CN1	1.1%	.	.	.	0.0%
COc1ccc(OC)c(C2=NOC(C(=O)NCc3cccs3)C2)c1 (stereo unspecified)	?	-5.3%	?	20.6µM*	?
O=C(Nc1cccn(Cc2c(Cl)cccc2Cl)c1=O)C1CC1	-10.0%	?	i	i	-140.1%
Cn1cc(/C=N/n2cnc3scc(-c4ccccc4)c3c2=O)c2ccccc21	?	?	2.06µM*	5.17µM*	14.6µM*
Cc1ccc(-c2nc(C#N)c(NCc3cccc4c3OCO4)o2)cc1	16.4µM*	?	i	i	?
COc1ccc(N(C(=O)c2cc(OC)c(OC)c(OC)c2)S(=O)(=O)c2ccc(C)cc2)cc1	.	.	?	i	.

Source: PubChem (National Center for Advancing Translational Sciences (NCATS))
